Measurements from PubChem BioAssay.
Activity calls are given as the source filed them.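 How the source made its calls: active means thallium flux through the channel raised or lowered by more than 3 SD from vehicle-only wells, actives on both sides; inactive means the rest.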

Key:
Assay in all cases: BK channel mutant inhibitors and activators – cell-based, U2OS BacMam, thallium flux, beta subunits, selectivity assay, profiling panel (AID 1259406);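 further: initial slope of Thallos dye fluorescence rise after thallium is added; log ratio against the mean of 0.3% DMSO vehicle wells on the same plate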
F380Y = details: U2OS BacMam BK variants, at 30 µM
F380Y/beta1 = details: U2OS BacMam BK variants, at 30 µM
F380Y/beta2Delta = details: U2OS BacMam BK variants, at 30 µM
F380Y/beta4 = details: U2OS BacMam BK variants, at 30 µM
[1] = biological target: Calcium-activated potassium channel subunit alpha-1 (Homo sapiens) + Leucine-rich repeat-containing protein 26 (Homo sapiens) (UniProt Q12791+Q2I0M4); details: U2OS BacMam BK variants, F380Y/Slo1WT/gamma1, at 30 µM
R275C = details: U2OS BacMam BK variants, at 30 µM
R275C/beta1 = details: U2OS BacMam BK variants, at 30 µM
R275C/beta2Delta = details: U2OS BacMam BK variants, at 30 µM
R275C/beta4 = details: U2OS BacMam BK variants, at 30 µM
R275C/Slo1WT/beta2 = details: U2OS BacMam BK variants, at 30 µM

Measured: log fold change Tl+ flux

Sequence of Calcium-activated potassium channel subunit alpha-1 (Homo sapiens) + Leucine-rich repeat-containing protein 26 (Homo sapiens) (Q2I0M4 whole entry, looked up, one chain of several): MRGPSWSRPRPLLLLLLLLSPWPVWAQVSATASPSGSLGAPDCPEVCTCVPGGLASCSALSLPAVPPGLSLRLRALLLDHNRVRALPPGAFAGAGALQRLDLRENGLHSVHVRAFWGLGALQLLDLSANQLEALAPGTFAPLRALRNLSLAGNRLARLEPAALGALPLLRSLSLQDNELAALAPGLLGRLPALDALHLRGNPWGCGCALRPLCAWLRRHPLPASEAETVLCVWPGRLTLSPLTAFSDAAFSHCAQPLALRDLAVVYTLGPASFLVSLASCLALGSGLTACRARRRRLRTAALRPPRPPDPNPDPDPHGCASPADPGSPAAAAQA

Cc1ccc(S(=O)(=O)c2ncsc2SCc2ccc(Cl)cc2Cl)cc1
inactive: F380Y 0.0356 | F380Y/beta1 -0.0176 | F380Y/beta2Delta 0.0366 | F380Y/beta4 -0.0184 | [1] 0.00897 | R275C -0.00241 | R275C/beta1 0.0419 | R275C/beta2Delta -0.0166 | R275C/beta4 -0.0112 | R275C/Slo1WT/beta2 -0.00155

CC(=O)Oc1ccc(OC(C)=O)c2cc3c(OC(C)=O)ccc(OC(C)=O)c3cc12
inactive: F380Y -0.0214 | F380Y/beta1 -0.0286 | F380Y/beta2Delta -0.0254 | F380Y/beta4 0.0175 | [1] 0.0282 | R275C -0.0106 | R275C/beta1 -0.0199 | R275C/beta2Delta -0.0114 | R275C/beta4 -0.0622 | R275C/Slo1WT/beta2 0.0234

Cc1onc(-c2c(Cl)cccc2Cl)c1C(=O)NOC(=O)c1cccs1
inactive: F380Y 0.00334 | F380Y/beta1 0.0153 | F380Y/beta2Delta 0.0189 | F380Y/beta4 0.0829 | [1] -0.0657 | R275C -0.0156 | R275C/beta1 0.0266 | R275C/beta2Delta 0.0291 | R275C/beta4 0.0618 | R275C/Slo1WT/beta2 -0.0647

S=c1sc2c(s1)SCC1(CS2)OCCO1
inactive: F380Y -0.0425 | F380Y/beta1 0.0267 | F380Y/beta2Delta -0.0279 | F380Y/beta4 0.0791 | [1] 0.000395 | R275C -0.0211 | R275C/beta1 -0.0642 | R275C/beta2Delta -0.0207 | R275C/beta4 -0.0357 | R275C/Slo1WT/beta2 -0.00583

CN1CCN(CC(=O)Nc2ccccc2Oc2ccccc2)CC1
inactive: F380Y 0.0235 | F380Y/beta1 0.0196 | F380Y/beta2Delta 0.0764 | F380Y/beta4 0.0239 | [1] 0.0414 | R275C -2.9e-05 | R275C/beta1 0.00212 | R275C/beta2Delta 0.00784 | R275C/beta4 0.00808 | R275C/Slo1WT/beta2 0.0378

Cc1ccc(S(=O)(=O)NC(=O)NCc2csc3ccc(Cl)cc23)cc1
inactive: R275C 0.0453
active: F380Y 0.252 | F380Y/beta1 0.65 | F380Y/beta2Delta 0.241 | F380Y/beta4 0.366 | [1] 0.14 | R275C/beta1 0.48 | R275C/beta2Delta 0.193 | R275C/beta4 0.329 | R275C/Slo1WT/beta2 0.116

CC1=NC2SC=C(c3ccccc3Cl)N2C(=O)C1 (stereo not given)
inactive: F380Y -0.0123 | F380Y/beta1 0.0244 | F380Y/beta2Delta -0.0252 | F380Y/beta4 0.00331 | [1] -0.0675 | R275C -0.0205 | R275C/beta1 0.0259 | R275C/beta2Delta -0.0444 | R275C/beta4 0.037 | R275C/Slo1WT/beta2 0.0321

O=C(NCCSCc1ccco1)c1cncc(Br)c1
inactive: F380Y 0.0566 | F380Y/beta1 -0.00628 | F380Y/beta2Delta 0.00549 | F380Y/beta4 0.0375 | [1] 0.0375 | R275C -0.0119 | R275C/beta1 0.0315 | R275C/beta2Delta 0.0453 | R275C/beta4 -0.016 | R275C/Slo1WT/beta2 0.024

CSc1nc(C=Nc2cccc(Cl)c2)c(O)n1Cc1cccc(Cl)c1
inactive: F380Y -0.00291 | F380Y/beta2Delta 0.0623 | F380Y/beta4 -0.0889 | [1] 0.0392 | R275C -0.03 | R275C/beta1 0.102 | R275C/Slo1WT/beta2 -0.0459
active: F380Y/beta1 0.208 | R275C/beta2Delta 0.137 | R275C/beta4 0.11

Cn1c(SCc2ccc(C(F)(F)F)cc2)nnc1C(F)(F)F
inactive: F380Y -0.0854 | F380Y/beta1 0.00114 | F380Y/beta2Delta -0.0293 | F380Y/beta4 0.0223 | [1] -0.00125 | R275C -0.0523 | R275C/beta2Delta -0.0607 | R275C/Slo1WT/beta2 -0.00318
active: R275C/beta1 -0.14 | R275C/beta4 -0.153

Cc1nc2ccc(C(=O)O)cc2[nH]1
inactive: F380Y 0.0381 | F380Y/beta1 0.0177 | F380Y/beta2Delta 0.0131 | F380Y/beta4 0.0015 | [1] 0.0154 | R275C 0.0142 | R275C/beta1 0.0541 | R275C/beta2Delta 0.0118 | R275C/beta4 -0.00127 | R275C/Slo1WT/beta2 0.0354

Cc1ccc(S(N)(=O)=O)c(I)c1
inactive: F380Y 0.00642 | F380Y/beta1 0.0178 | F380Y/beta2Delta 0.0148 | F380Y/beta4 -0.000543 | [1] -0.0495 | R275C 0.0442 | R275C/beta1 0.0166 | R275C/beta2Delta -0.00341 | R275C/beta4 0.00339 | R275C/Slo1WT/beta2 -0.0513

Cc1ccc(C(C)NC(=O)c2ccc(Cl)c(Cl)c2)c(C)c1 (stereo not given)
inactive: F380Y -0.0383 | F380Y/beta1 -0.0447 | F380Y/beta2Delta -0.0218 | F380Y/beta4 -5.9e-05 | R275C -0.0401 | R275C/beta1 0.0121 | R275C/beta2Delta -0.00757 | R275C/beta4 0.00443 | R275C/Slo1WT/beta2 -0.0265
active: [1] -0.119

COC(=O)c1ccc(S(=O)(=O)NNc2ncnc3cc(C(C)(C)C)sc23)n1C
inactive: F380Y 0.00239 | F380Y/beta1 0.00797 | F380Y/beta2Delta 0.0347 | F380Y/beta4 0.0667 | [1] 0.00885 | R275C 0.0131 | R275C/beta1 -0.027 | R275C/beta2Delta 0.00378 | R275C/beta4 -0.0156 | R275C/Slo1WT/beta2 0.0399

O=c1[nH]nc(N2CCSCC2)[nH]1
inactive: F380Y 0.00841 | F380Y/beta1 0.0329 | F380Y/beta2Delta -0.0177 | F380Y/beta4 0.0123 | [1] -0.0239 | R275C 0.0133 | R275C/beta1 0.000508 | R275C/beta2Delta -0.00725 | R275C/beta4 0.0241 | R275C/Slo1WT/beta2 0.014

Cn1ncc2ccccc2c1=O
inactive: F380Y 0.0178 | F380Y/beta1 0.0239 | F380Y/beta2Delta 0.0287 | F380Y/beta4 0.0126 | [1] -0.0763 | R275C -0.0283 | R275C/beta1 -0.0396 | R275C/beta2Delta 0.0689 | R275C/beta4 -0.014 | R275C/Slo1WT/beta2 0.00701

Cc1noc(C=Cc2sccc2C2OCCO2)c1[N+](=O)[O-]
inactive: F380Y 0.00373 | F380Y/beta1 0.00792 | F380Y/beta2Delta -0.0403 | F380Y/beta4 -0.0687 | [1] -0.0936 | R275C 0.00445 | R275C/beta1 -0.0604 | R275C/beta2Delta -0.0701 | R275C/beta4 -0.00776 | R275C/Slo1WT/beta2 -0.000775

Clc1cc(Cl)cc(Nc2ncnc(-n3cccc3)n2)c1
inactive: F380Y 0.0686 | F380Y/beta1 0.0545 | F380Y/beta2Delta 0.0354 | F380Y/beta4 0.0368 | [1] 0.0181 | R275C 0.00673 | R275C/beta1 0.00955 | R275C/beta2Delta 0.0395 | R275C/beta4 -0.0107 | R275C/Slo1WT/beta2 -0.0692

O=C(Nc1ccc(F)cc1)N1CCN(Cc2ccccc2)CC1
active: R275C/beta4 0.0882
inactive: F380Y 0.0438 | F380Y/beta1 0.00516 | F380Y/beta2Delta 0.00491 | F380Y/beta4 0.032 | [1] 0.0285 | R275C 0.0233 | R275C/beta1 0.0689 | R275C/beta2Delta -0.00966 | R275C/Slo1WT/beta2 0.000608

COC(=O)C=C1NCC(O)CNC1=O (stereo not given)
inactive: F380Y -0.00633 | F380Y/beta1 -0.0361 | F380Y/beta2Delta 0.00999 | F380Y/beta4 -0.025 | [1] -0.0336 | R275C 0.0119 | R275C/beta1 -0.0456 | R275C/beta2Delta 0.0117 | R275C/beta4 -2.9e-05 | R275C/Slo1WT/beta2 0.0313

CCOC(=O)c1ccc(OCC#Cc2ccc(C(F)(F)F)cn2)cc1
inactive: F380Y -0.0256 | F380Y/beta1 -0.0209 | F380Y/beta2Delta -0.0279 | F380Y/beta4 -0.0657 | [1] -0.0262 | R275C -0.0775 | R275C/beta1 -0.0424 | R275C/beta2Delta -0.0497 | R275C/beta4 -0.0346 | R275C/Slo1WT/beta2 -0.0412

C#Cc1cccc(NS(=O)(=O)c2ccc(Cl)c(Cl)c2)c1
inactive: R275C -0.0107 | R275C/Slo1WT/beta2 -0.0633
active: F380Y 0.107 | F380Y/beta1 0.533 | F380Y/beta2Delta 0.116 | F380Y/beta4 0.222 | [1] 0.182 | R275C/beta1 0.291 | R275C/beta2Delta 0.158 | R275C/beta4 0.196

CN(C)C=Nc1cc(Cl)c(-n2cccc2)cc1Oc1ccc(Cl)cc1
inactive: F380Y 0.0245 | F380Y/beta1 0.0128 | F380Y/beta2Delta -0.0305 | F380Y/beta4 -0.016 | [1] 0.0223 | R275C -0.0532 | R275C/beta1 -0.0556 | R275C/beta2Delta -0.0155 | R275C/beta4 -0.0061 | R275C/Slo1WT/beta2 -0.0144

O=C(ON(C(=O)c1ccc(F)cc1)C1C2CC3CC(C2)CC1C3)c1ccc(F)cc1 (stereo not given)
inactive: F380Y 0.0231 | F380Y/beta1 -0.0234 | F380Y/beta2Delta 0.00474 | F380Y/beta4 0.0374 | [1] 0.0901 | R275C 0.0436 | R275C/beta1 -0.0159 | R275C/beta2Delta 0.00798 | R275C/beta4 0.0539 | R275C/Slo1WT/beta2 0.0295

CSC(NCc1cccnc1)=C(C#N)S(=O)(=O)c1ccc(Cl)cc1
inactive: F380Y 0.0268 | F380Y/beta1 0.0532 | F380Y/beta2Delta 0.0758 | F380Y/beta4 0.000772 | [1] 0.0179 | R275C 0.0549 | R275C/beta1 0.0793 | R275C/beta4 0.0736 | R275C/Slo1WT/beta2 0.0289
active: R275C/beta2Delta 0.0872

CCOC(=O)C1CCCN(C(=O)Nc2c(-c3ccccc3)noc2C)C1 (stereo not given)
inactive: F380Y 0.0297 | F380Y/beta1 -0.0223 | F380Y/beta2Delta -0.00149 | F380Y/beta4 0.0159 | [1] 0.00293 | R275C -0.0483 | R275C/beta1 -0.0144 | R275C/beta2Delta -0.0161 | R275C/beta4 -0.0185 | R275C/Slo1WT/beta2 0.00733
